Each sequence was assayed on PPARg:RXRa 90nM:30nM, anti-RXR (NR concentration 90 nM, RXRa partner concentration 30 nM) (assay: PBM binding z-score (relative to random genomic background probes); higher = stronger binding; sequences stand for … in GC…GCGATTGACAGCGTAGAATGAAGG).
Method in brief: (§1)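 Each nuclear receptor dimer, without ligand, was incubated for 1 h on custom Agilent 4×180K protein-binding microarrays. Binding was detected with antibodies against each partner (one per run), and scanned fluorescence was regression-normalized. The binding z-scores are referenced to random human genomic background probes.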

Sequence	PBM binding z-score
CTATGTAGGTTAAGGGGGTCATTCAGTTTGAAAG	8.01
CCGAGTAGGTTACGAGGGGGCCTTCAGTGCGAAT	1.8
CCGAGTAGGTTACGAGGGGGCATTCACTGCGAAT	2.85
CCGAGTAGGTTACGAGGGGGCATTCATTGCGAAT	2.85
CTATATAGGTTAAGGGGGTCATTCAGTTTGAAAG	8.09
CAGAGTAGGTTACGAGGGGGCATTCAGTGCGAAT	3.3
CTATGTAGGTTAAGGGGTTCATTCAGTTTGAAAG	6.09
CCGAGTAGGTTACGAGGCGGCATTCAGTGCGAAT	0.408
CTAAGTAGGTTAAGGGGGTCATTCAGTTTGAAAG	8.16
TCGAGTAGGCTACGGGGGCATTCAGGGATGAAGA	1.8
CCATGTAGGTTAAGGGGGTCATTCAGTTTGAAAG	6.52
CTATGTAGGTTAAGGGTGTCATTCAGTTTGAAAG	8.04
CTATGTAGGCTAAGGGGGTCATTCAGTTTGAAAG	6.14
CCGAGTAGGTTACGAGGGGGCTTTCAGTGCGAAT	1.82
CTATGTAGGTTAAGGGGGTCATTCGGTTTGAAAG	7.86
CTATGTTGGTTAAGGGGGTCATTCAGTTTGAAAG	4.57
CCGAGTAGGTTACGAGGGGGCATCCAGTGCGAAT	2.31

Each sequence was assayed on PPARg:RXRa DBDmut IVT, anti-RXR (DBD mutation: RXRa K156A/R161A, NR concentration 270 nM, RXRa partner concentration 90 nM) in the same assay as above.
Method in brief: as §1

Sequence	PBM binding z-score
CCGAGTAGGTTACGAGGGGGCATTCAATGCGAAT	4.67
CCGAGTAGGTTACGAGGGGGCATTTAGTGCGAAT	4.67
TCGAGTAGGTTACGGGGGGATTCAGGGATGAAGA	4.94
CTGAGTAGGTTACGAGGGGGCATTCAGTGCGAAT	6.01
CTATGTAGGTTAAGGGGGTCATACAGTTTGAAAG	7.64
CTATGTAGGTTAAGGGGGTCTTTCAGTTTGAAAG	7.13
CCGAGTAGGTTACGAGGGGGCAATCAGTGCGAAT	4.92
CCGAGTAGGTTACCAGGGGGCATTCAGTGCGAAT	3.65
TCGAGTCGGTTACGGGGGCATTCAGGGATGAAGA	1.87
TCGAGTAGGTTACGGGGACATTCAGGGATGAAGA	4.18
CTATGTAGGTTAAGGGGGTCATTCCGTTTGAAAG	7.72
CTATGTAGGTTGAGGGGGTCATTCAGTTTGAAAG	3.98
CCGAGTGGGTTACGAGGGGGCATTCAGTGCGAAT	3.36
CCGAGTAGGTTATGAGGGGGCATTCAGTGCGAAT	3.45
CCGAGTAGGTAACGAGGGGGCATTCAGTGCGAAT	3.83
CCGGGTAGGTTACGAGGGGGCATTCAGTGCGAAT	1.95
CCGAGTAGCTTACGAGGGGGCATTCAGTGCGAAT	0.648
CTATGAAGGTTAAGGGGGTCATTCAGTTTGAAAG	3.68
CCGAGTAGGTTACGAGGAGGCATTCAGTGCGAAT	4.34
CTCTGTAGGTTAAGGGGGTCATTCAGTTTGAAAG	5.92

Sequence	PBM binding z-score
CTATGGAGGTTAAGGGGGTCATTCAGTTTGAAAG	4.65
TCGAGTAGGTTACGGGGGCATTCACGGATGAAGA	5.07
CTATGTAGGTTAAGGGGGTCATTCAGTTTGAAAG	7.67
CCGAGTAGGTTACGAGGGGGCCTTCAGTGCGAAT	4.2
CCGAGTAGGTTACGAGGGGGCATTCACTGCGAAT	4.81
CCGAGTAGGTTACGAGGGGGCATTCATTGCGAAT	4.44
CTATATAGGTTAAGGGGGTCATTCAGTTTGAAAG	7.39
CAGAGTAGGTTACGAGGGGGCATTCAGTGCGAAT	5.73
CTATGTAGGTTAAGGGGTTCATTCAGTTTGAAAG	6.98
CCGAGTAGGTTACGAGGCGGCATTCAGTGCGAAT	4.1
CTAAGTAGGTTAAGGGGGTCATTCAGTTTGAAAG	7.83
TCGAGTAGGCTACGGGGGCATTCAGGGATGAAGA	2.36
CCATGTAGGTTAAGGGGGTCATTCAGTTTGAAAG	5.55
CTATGTAGGTTAAGGGTGTCATTCAGTTTGAAAG	7.72
CTATGTAGGCTAAGGGGGTCATTCAGTTTGAAAG	5.39
CCGAGTAGGTTACGAGGGGGCTTTCAGTGCGAAT	4.79
CTATGTAGGTTAAGGGGGTCATTCGGTTTGAAAG	6.81
CTATGTTGGTTAAGGGGGTCATTCAGTTTGAAAG	3.11
CCGAGTAGGTTACGAGGGGGCATCCAGTGCGAAT	4.1

The sequences below were run on PPARg:RXRa IVT, anti-PPARg (NR concentration 270 nM, RXRa partner concentration 90 nM) in the same assay as above.
Method in brief: as §1

Sequence	PBM binding z-score
CCGAGTAGGTTACGAGGGGGCATTCAATGCGAAT	4.57
CCGAGTAGGTTACGAGGGGGCATTTAGTGCGAAT	4.43
TCGAGTAGGTTACGGGGGGATTCAGGGATGAAGA	5.45
CTGAGTAGGTTACGAGGGGGCATTCAGTGCGAAT	6.11
CTATGTAGGTTAAGGGGGTCATACAGTTTGAAAG	7.1
CTATGTAGGTTAAGGGGGTCTTTCAGTTTGAAAG	7.07
CCGAGTAGGTTACGAGGGGGCAATCAGTGCGAAT	4.42
CCGAGTAGGTTACCAGGGGGCATTCAGTGCGAAT	4.24
TCGAGTCGGTTACGGGGGCATTCAGGGATGAAGA	3.65
TCGAGTAGGTTACGGGGACATTCAGGGATGAAGA	4.72
CTATGTAGGTTAAGGGGGTCATTCCGTTTGAAAG	7.69
CTATGTAGGTTGAGGGGGTCATTCAGTTTGAAAG	5.16
CCGAGTGGGTTACGAGGGGGCATTCAGTGCGAAT	3.81
CCGAGTAGGTTATGAGGGGGCATTCAGTGCGAAT	4.11
CCGAGTAGGTAACGAGGGGGCATTCAGTGCGAAT	3.65
CCGGGTAGGTTACGAGGGGGCATTCAGTGCGAAT	4.17
CCGAGTAGCTTACGAGGGGGCATTCAGTGCGAAT	0.528
CTATGAAGGTTAAGGGGGTCATTCAGTTTGAAAG	5.15
CCGAGTAGGTTACGAGGAGGCATTCAGTGCGAAT	3.39
CTCTGTAGGTTAAGGGGGTCATTCAGTTTGAAAG	6.03

Sequence	PBM binding z-score
CTATGGAGGTTAAGGGGGTCATTCAGTTTGAAAG	6.42
TCGAGTAGGTTACGGGGGCATTCACGGATGAAGA	6.04
CTATGTAGGTTAAGGGGGTCATTCAGTTTGAAAG	7.74
CCGAGTAGGTTACGAGGGGGCCTTCAGTGCGAAT	4
CCGAGTAGGTTACGAGGGGGCATTCACTGCGAAT	4.25
CCGAGTAGGTTACGAGGGGGCATTCATTGCGAAT	4.49
CTATATAGGTTAAGGGGGTCATTCAGTTTGAAAG	7.38
CAGAGTAGGTTACGAGGGGGCATTCAGTGCGAAT	5.83
CTATGTAGGTTAAGGGGTTCATTCAGTTTGAAAG	6.85
CCGAGTAGGTTACGAGGCGGCATTCAGTGCGAAT	3.3
CTAAGTAGGTTAAGGGGGTCATTCAGTTTGAAAG	7.65
TCGAGTAGGCTACGGGGGCATTCAGGGATGAAGA	3.36
CCATGTAGGTTAAGGGGGTCATTCAGTTTGAAAG	6.99
CTATGTAGGTTAAGGGTGTCATTCAGTTTGAAAG	7.59
CTATGTAGGCTAAGGGGGTCATTCAGTTTGAAAG	5.71
CCGAGTAGGTTACGAGGGGGCTTTCAGTGCGAAT	4.3
CTATGTAGGTTAAGGGGGTCATTCGGTTTGAAAG	7.73
CTATGTTGGTTAAGGGGGTCATTCAGTTTGAAAG	5.29
CCGAGTAGGTTACGAGGGGGCATCCAGTGCGAAT	4.45

Reference: the supplement of paper PMC6555819
